Assay [1] concerns Staphylococcus aureus. Nature of the assay: Antibacterial activity against Staphylococcus aureus MRSA ATCC 43300 (CO-ADD:GP_020); MIC in CAMBH media using NBS plates, by Resazurin F(560/590). It is filed as functional. To be noted: Concentration 20 uM, ASSAY_TEST Inhibition of Bacterial Growth, detection method Resazurin, Fluorescence (ex560/em590), MEDIA CAMHB, plate type 384well, CORNING #3640, time 18 hr. On the technique in general: The colour change of resazurin is a common sign of viable cells or microbes.

In assay [2] the test system is Acinetobacter baumannii. Nature of the assay: Antibacterial activity against Acinetobacter baumannii ATCC 19606 (CO-ADD:GN_034); MIC in CAMBH media using NBS plates, by Resazurin F(560/590). Conditions: Concentration 20 uM, ASSAY_TEST Inhibition of Bacterial Growth, detection method Resazurin, Fluorescence (ex560/em590), MEDIA CAMHB, plate type 384well, CORNING #3640, time 18 hr. Type of assay: functional.

For assay [3], the system named is Escherichia coli. Nature of the assay: Antibacterial activity against Escherichia coli ATCC 25922 (CO-ADD:GN_001); MIC in CAMBH media using NBS plates, by Resazurin F(560/590). To be noted: Concentration 20 uM, ASSAY_TEST Inhibition of Bacterial Growth, detection method Resazurin, Fluorescence (ex560/em590), MEDIA CAMHB, plate type 384well, CORNING #3640, time 18 hr. It is filed as functional.

The test system of assay [4] is Klebsiella pneumoniae. To be noted: Concentration 20 uM; ASSAY_TEST Inhibition of Bacterial Growth; detection method Absorption (OD600); MEDIA CAMHB; plate type 384well; NBS; CORNING #3640; time 18 hr.
In assay [5] the test system is Candida albicans. To be noted: 20 µM.
In assay [6] the test system is Cryptococcus neoformans. Conditions: Concentration 20 uM; ASSAY_TEST Inhibition of Fungal Growth; detection method Resazurin; Absorption (OD600-OD570); plate type 384well; NBS; CORNING #3640.

Among the data in ChEMBL document CHEMBL4296182, “CO-ADD screening of NIH NCI Diversity Set V” are Inhibition values, retold here.

For part of these data: Results with a measured potency or affinity are listed apart.

The Inhibition is the drop in the measured response relative to a control, in per cent. Consider `CCN1CCC(Nc2ccnc3cc(Cl)ccc23)CC1`, for which the Inhibition in assay [1] is 11.96%; in assay [2], -0.07%; in assay [3] it was -4.98%; in assay [4] it was 16.53%; in assay [5], 2.51%; in assay [6], -6.53%.

On to `Cc1c(C#N)c2n(c1C)CCCC(=O)N2`, for which the Inhibition in assay [1] turned out to be 39.05%; in assay [2], 3.89%; in assay [3], 19.57%; in assay [4] it was 7.55%; in assay [5], 10.6%; in assay [6] it was 5.76%.

Regarding `COc1ccc(C(C)=O)cc1CO/N=C1\CSCc2ccccc21`, the Inhibition in assay [1] is 16.78%; in assay [2], 9.55%; in assay [3], 4.94%; in assay [4], 9.39%; in assay [5], 18.6%; in assay [6] it was -2.91%.

Turning to `Cc1cc(O)c(-c2cc(O)c(C)cc2O)cc1O`, the Inhibition in assay [1] is 5.49%; in assay [2], -9.17%; in assay [3], 6.61%; in assay [4] it was 0.01%; in assay [5] it was 5.95%; in assay [6] it was 17.06%.

`Cc1c(C(C)(C(=O)O)c2c(C)n(C)c3ccccc23)c2ccccc2n1C`: the Inhibition is 11.46% in assay [1]; 7.57% in assay [2]; 2.78% in assay [3]; 3.48% in assay [4]; 9.04% in assay [5]; -5.48% in assay [6].

With `CCOC(=O)c1c(C)nc(C)c(C(=O)OCC)c1-c1cccnc1`, the Inhibition was -3.54% in assay [1]; 13% in assay [2]; -4.27% in assay [3]; 5.06% in assay [4]; 0.35% in assay [5]; -2.16% in assay [6].

Consider `Cc1ccccc1N=C(S)Nc1ccccn1`, for which the Inhibition was -11.3% in assay [1]; 17.16% in assay [2]; -8.87% in assay [3]; 16.17% in assay [4]; 15.5% in assay [5]; 4.14% in assay [6].

`C=CCSC(CC)(CC)C(N)=O`: the Inhibition is 1.95% in assay [1]; -2.06% in assay [2]; -8.58% in assay [3]; 10.13% in assay [4]; 1.53% in assay [5]; 7.21% in assay [6].

On to `CCCCc1c(C)nc(S)nc1O`, for which the Inhibition in assay [1] is 16.17%; in assay [2] it was -14.45%; in assay [3] it was 9.4%; in assay [4] it was 7.26%; in assay [5], 2.04%; in assay [6], -3.51%.

As to `N=C(N)NS(=O)(=O)c1ccc(/N=C2/C(=O)Nc3ccccc32)cc1`, the Inhibition in assay [1] was 10.79%; in assay [2], 2.06%; in assay [3], 11.61%; in assay [4], 5.69%; in assay [5] it was -0.17%; in assay [6], -10.75%.

As to `O=C(Nc1ccc(Cl)cc1)Nc1cccc2nsnc12`, the Inhibition in assay [1] is 6.14%; in assay [2] it was 9.14%; in assay [3] it was -11.2%; in assay [4], 5.1%; in assay [5], 11.3%; in assay [6] it was -2.68%.

`Cc1ccc(Nc2nnc(-c3ccc4c(c3)OCO4)o2)c(C)c1`: the Inhibition in assay [1] was 30.86%; in assay [2], -8.42%; in assay [3] it was 5.86%; in assay [4], 21.23%; in assay [5], 28.8%; in assay [6], -3.73%.

`CCCCOc1ccc(Nc2cc(Cl)ccc2C(=O)O)cn1`: the Inhibition in assay [1] is 11.44%; in assay [2], 0.16%; in assay [3], 4.02%; in assay [4] it was 9.69%; in assay [5], 10.4%; in assay [6], -7.88%.

On to `COc1cc2c(cc1OC)C(C1(O)CCCCC1)NCC2` (stereo not given), for which the Inhibition in assay [1] is 18.67%; in assay [2], -1.81%; in assay [3], 15.36%; in assay [4] it was -0.68%; in assay [5], -2.01%; in assay [6] it was -12.78%.

Turning to `Cn1cnc([N+](=O)[O-])c1Sc1n[nH]c(N)n1`, the Inhibition in assay [1] was 6.38%; in assay [2], 14.39%; in assay [3], -1%; in assay [4], 1.75%; in assay [5], -0.83%; in assay [6] it was -4.45%.

Turning to `Cc1ccc(NC(=S)NC(=O)c2ccccc2)cc1NC(=S)NC(=O)c1ccccc1`, the Inhibition is 23.47% in assay [1]; -11.72% in assay [2]; 7.94% in assay [3]; 3.93% in assay [4]; -0.27% in assay [5]; 1.39% in assay [6].

For the compound `Nc1ccc(/N=N/c2ccc(O)cc2)c(N)n1`, the Inhibition was -3.88% in assay [1]; -10.7% in assay [2]; 0% in assay [3]; 0.93% in assay [4]; 0.86% in assay [5]; -14.36% in assay [6].

Take `CSc1nc(N)c(C(=O)Nc2ccc([N+](=O)[O-])cc2)s1`: the Inhibition in assay [1] is 3.88%; in assay [2], 5.85%; in assay [3], 8.19%; in assay [4], 8.8%; in assay [5], 7.49%; in assay [6], -10.16%.

Take `Cc1nnsc1C(=O)NCc1c(F)cccc1Cl`: the Inhibition in assay [1] was -1.87%; in assay [2], -1.01%; in assay [3] it was -7.07%; in assay [4], 6.44%; in assay [5], -0.57%; in assay [6] it was -9.18%.

Take `NS(=O)(=O)c1ccc(Cl)cc1[N+](=O)[O-]`: the Inhibition in assay [1] was -0.55%; in assay [2] it was -3.88%; in assay [3] it was 8.03%; in assay [4], 12.78%; in assay [5], 3.7%; in assay [6] it was 15.75%.

Turning to `Oc1ncnc(CN2CCCCC2)c1O`, the Inhibition in assay [1] was 7.4%; in assay [2], 1.82%; in assay [3] it was 7.79%; in assay [4] it was 2.35%; in assay [5] it was -1.92%; in assay [6] it was -11.85%.

In the case of `N#Cc1nnn2c1nc(N)c1c(Cl)cccc12`, the Inhibition in assay [1] is 11.84%; in assay [2] it was 9.93%; in assay [3] it was 2.46%; in assay [4], 14.13%; in assay [5], 1.33%; in assay [6], -4.78%.

For `Cc1cccc2c1c1ccc3c(c1n2C)C(=O)C=CC3=O`, the Inhibition in assay [1] is -3.83%; in assay [2] it was -13.4%; in assay [3], 14.66%; in assay [4], 10.43%; in assay [5], 16.9%; in assay [6], 1.61%.

`COc1ccc(/N=N/c2c(N)n[nH]c2N)cc1`: the Inhibition in assay [1] was 9.98%; in assay [2] it was -10.61%; in assay [3], 6.79%; in assay [4], 12.54%; in assay [5] it was 3.82%; in assay [6], -6.57%.

Regarding `O=C(Nc1ccc(Cl)cc1)c1cc2c(cc1O)[nH]c1ccccc12`, the Inhibition is -1.15% in assay [1]; -12.34% in assay [2]; 2.48% in assay [3]; 13.56% in assay [4]; 8.44% in assay [5]; -5.53% in assay [6].
